MOR-DOR inv ag-1 – mu-delta opioid heterodimer inverse agonism; P35372+P41143; cell-based MOR-DOR heterodimer luminescence; inhibition, % at 9.3 µM; 340,000 tested, 0.21% active; AID 504357; in the data active = inhibition above about 22%, passing the limit was not always enough;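 note: 0% = cells with DMSO and 100% = wells without cells with DMSO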
A1 inh – inhibitors of the anti-apoptotic protein A1, read as caspase activation; MEF A1-2A-BIM cells, Caspase-Glo 3/7 luminescence, 3 h; percent of clofoctol response, vehicle zero; caspase activation, % (no concentration beside the values); 330,000 tested, 0.066% active; AID 2462;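 active = over half of replicate activation scores above 10%, or exactly half above 10 with the replicate mean above 10; inconclusive = replicate mean below 10 yet half the replicates above 10; inactive = over half of replicates below 10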
HTR5A inv ctr – HTR5A inverse agonism, opioid heterodimer counter-screen; P47898; HTR5A cell line, luminescence; inhibition, % at 9.3 µM; 340,000 tested, 0.083% active; in the data active = inhibition mostly above about 23%, no sharp cut-off; inactive = mostly below about 18%;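 note: 0% = cells with DMSO and 100% = no-cell wells with DMSO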
Target sequence (P47898 whole entry, looked up): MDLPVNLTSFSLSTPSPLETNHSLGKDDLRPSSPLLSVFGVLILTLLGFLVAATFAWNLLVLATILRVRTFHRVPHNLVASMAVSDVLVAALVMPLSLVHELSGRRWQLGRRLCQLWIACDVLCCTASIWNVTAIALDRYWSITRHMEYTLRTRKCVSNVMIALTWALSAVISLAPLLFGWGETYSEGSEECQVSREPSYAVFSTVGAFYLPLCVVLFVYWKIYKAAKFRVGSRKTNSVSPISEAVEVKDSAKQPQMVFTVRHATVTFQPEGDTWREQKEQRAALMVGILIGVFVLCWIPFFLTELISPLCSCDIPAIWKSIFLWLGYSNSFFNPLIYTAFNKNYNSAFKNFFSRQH
HTR5A ag ctr – activates human HTR5A in OPRM1-OPRD1 agonist counter-screen. P47898. HTR5A agonist assay, luminescence, cell-based. activation, % at 9.3 µM. 340,000 tested, 0.61% active; in the data active = activation mostly above about 9.5%, no sharp cut-off; inactive = mostly below about 7.6%;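 note: 0% = cells with vehicle only and 100% = reference agonist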
MOR-DOR ag-1 – agonists of human mu-delta opioid receptor heterodimerization | cells, OPRM1-OPRD1 heterodimerization, luminescence | activation, % at 9.3 µM | P35372+P41143 | 340,000 tested, 0.3% active; in the data active = activation above about 18%;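 note: 0% = vehicle-treated cells and 100% = reference agonist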
OPRM1-D1 inv cf – OPRM1-OPRD1 heterodimer inverse agonism, confirmation; shares compounds with MOR-DOR inv ag-1; cells expressing OPRM1/OPRD1 heterodimer, luminescence; inhibition, % at 9.3 µM; 580 tested, 20% active; AID 504900; in the data active = inhibition above about 32%;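 note: 0% = cells with DMSO and 100% = wells lacking cells with DMSO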
HTR5A inv count – counter-screen for OPRM1-OPRD1 inverse agonists: human HTR5A inverse agonism. shares compounds with MOR-DOR inv ag-1. HTR5A-expressing cells, luminescence. inhibition, % at 9.3 µM. 580 tested, under 10 active. AID 504914;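 note: 0% = cells with DMSO and 100% = no-cell wells with DMSO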
MOR-DOR inv ag-2 – counter-screen for HTR5A inverse agonists: OPRM1-OPRD1 heterodimerization inverse agonism; shares compounds with HTR5A inv ctr; U2OS counter-screen cells, complementation luminescence; inhibition, % at 9.3 µM; 190 tested, under 10 active; AID 504912;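 note: 0% = cells with DMSO and 100% = wells without cells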
HTR5A inv conf – HTR5A (human) inverse agonism, confirmation | 190 tested, under 10 active | inhibition, % at 9.3 µM | shares compounds with HTR5A inv ctr | AID 504916 | HTR5A-expressing cells, luminescence;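 note: 0% = cells with DMSO and 100% = no cells with DMSO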
MOR-DOR ag-2 – promotes OPRM1-OPRD1 heterodimerization in HTR5A counter-screen; U2OS counter-screen cells, complementation luminescence, 3 h; 800 tested, 13% active; activation, % at 9.3 µM; shares compounds with HTR5A ag ctr; in the data active = activation above about 18%
HTR5A ag confirm – confirmation of human HTR5A agonists. shares compounds with HTR5A ag ctr. HTR5A agonist cell assay, luminescence. activation, % at 9.3 µM. 800 tested, 17% active. AID 504915; in the data active = activation above about 17%;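 note: 0% = cells with vehicle only and 100% = full reference agonist response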
The depositor's hits bear a star; i = inactive; ? = inconclusive; nt = no result given. Hits are enriched below; roughly 1.1% of the tested compounds scored in any of these assays. Unless noted, the rule behind the calls is not given here.

SMILES	MOR-DOR inv ag-1	A1 inh	HTR5A inv ctr	HTR5A ag ctr	MOR-DOR ag-1	MOR-DOR inv ag-2	HTR5A inv conf	others
Cc1ccc(-c2cc(C(=O)N3CCN(c4ncccn4)CC3)c3cc(Br)ccc3n2)o1	5	1	-1	0	-1	nt	nt
CSc1ccccc1NC(=O)CSCc1ccc(Br)cc1	-18	0	15	2	3	nt	nt
COc1cccc(/C=C/c2ccc3cccc(O)c3n2)c1OC	-14	-9	32*	-9	3	-68	12
O=C(NCc1ccc2c(c1)OCO2)C1CC(=O)N(CCc2ccccc2)C1 (centres undefined)	9	1	8	-3	-1	nt	nt
CN(CC(=O)Nc1ccc(Cl)c(C(F)(F)F)c1)C(=O)C1CCCO1 (centres undefined)	19	0	-20	7	-5	nt	nt
C/C(=N\Nc1nc(N2CCOCC2)nc(N2CCOCC2)n1)c1cccs1	18	1	23*	-8	-3	-17	-7
COCCN(C(=O)c1ccccc1Oc1ccccc1)c1c(N)n(CC(C)C)c(=O)[nH]c1=O	8	-2	35*	-14	-2	-415	-5
COc1cc(OC)cc(C(=O)OCC(=O)c2ccc(S(=O)(=O)N3CCCCC3)cc2)c1	6	0	-17	7	-2	nt	nt
Cc1cccc(C(=O)O/N=C2\CCSc3ccc(C)cc32)c1	-8	0	10	15*	2	nt	nt	MOR-DOR ag-2=7;HTR5A ag confirm=41*
CN(C)c1ccc2nc3c(=O)[nH]c(=O)nc-3n(CC(O)C(O)C(O)CO)c2c1 (centres undefined)	29	0	33*	-9	-6	18	85*
N#CC(C#N)=NNc1ccc([N+](=O)[O-])cc1	31*	-5	-15	15*	-6	nt	nt	OPRM1-D1 inv cf=9;HTR5A inv count=-11;MOR-DOR ag-2=-1;HTR5A ag confirm=3
O=C(COC(=O)/C=C/c1ccc(C(F)(F)F)cc1)NC(=O)NCc1ccco1	-2	1	-48	20*	1	nt	nt	MOR-DOR ag-2=119*;HTR5A ag confirm=1
O=[N+]([O-])c1ccc(N/N=C/c2cccc(O)c2O)c(S(=O)(=O)N2CCOCC2)c1	-6	1	48*	-9	1	-23	27
CC(C)CC(C(=O)O)N1C(=O)C2C3CC(C2C1=O)C1C(c2ccccc2)c2sc(=O)[nH]c2SC31 (centres undefined)	5	0	-5	0	-1	nt	nt
O=[N+]([O-])c1ccc(S(=O)(=O)Nc2cccc(-c3ccc(N4CCOCC4)nn3)c2)cc1	-35	-3	43*	-1	5	-21	-13
CC(C)c1ccc(O)c(NC(=S)NC(=O)c2cccnc2)c1	43*	2	30	-11	-8	nt	nt	OPRM1-D1 inv cf=32*;HTR5A inv count=27
CC(C)(C)c1cc(NC(=O)CCl)n(-c2ccccc2)n1	13	0	-15	5	-3	nt	nt
COC(=O)C1CCN(C(=O)COC(=O)c2cc([N+](=O)[O-])ccc2N2CCOCC2)CC1	13	0	18	5	-3	nt	nt
O=c1[nH]c(-c2ccccn2)nc2sc(-c3ccccc3)cc12	33*	nt	-6	2	-6	nt	nt	OPRM1-D1 inv cf=6;HTR5A inv count=2
O=C(c1ccco1)N1CCN(C(=O)c2cc(-c3ccncc3)nc3ccc(Br)cc23)CC1	2	1	0	2	0	nt	nt
O=C(N[C@H]1C/C=C\C[C@@H](CC(=O)N(CCO)Cc2ccccc2)C(=O)N[C@H](Cc2c[nH]c3ccccc23)COC1=O)OCC1c2ccccc2-c2ccccc21	11	-2	-14	3	-2	nt	nt
Cc1ccc(/C=N/Nc2ccnc3cc(Cl)ccc23)c(C)c1	-129	-1	6	-2	18	nt	nt
O=c1c2cn[nH]c2[nH]c(=S)n1-c1cccc(Cl)c1	16	0	-31	-3	-3	nt	nt

Screening results deposited in PubChem BioAssay by several laboratories.
